# Where two headings read alike, the source gives them in different places.
# Columns and labels:
# ERK1 = tested on: T1, ERK1; details: concentration: 1 μM, replicates: in singlicate; n = 1
# T1 construct: gene MAPK3
# ERK2 = tested on: T2, ERK2; details: concentration: 1 μM, replicates: in singlicate; n = 1
# T2 construct: gene MAPK1
# ERK3 = tested on: T3, ERK3; details: concentration: 1 μM, replicates: in singlicate; n = 1
# T3 construct: gene MAPK6
# ERK4 = tested on: T4, ERK4; details: concentration: 1 μM, replicates: in singlicate; n = 1
# T4 construct: gene MAPK4
# ERK5 = tested on: T5, ERK5; details: concentration: 1 μM, replicates: in singlicate; n = 1
# T5 construct: gene MAPK7
# ERK8 = tested on: T6, ERK8; details: concentration: 1 μM, replicates: in singlicate; n = 1
# T6 construct: gene MAPK15
# ERN1 = details: concentration: 1 μM, replicates: in singlicate; n = 1
# FAK = tested on: T7, FAK; details: n = 1
# T7 construct: gene PTK2
# FER = details: concentration: 1 μM, replicates: in singlicate; n = 1
# FES = details: concentration: 1 μM, replicates: in singlicate; n = 1
# FGFR1 = details: concentration: 1 μM, replicates: in singlicate; n = 1
# FGFR2 = details: concentration: 1 μM, replicates: in singlicate; n = 1
# FGFR3 = details: concentration: 1 μM, replicates: in singlicate; n = 1
# FGFR4 = details: concentration: 1 μM, replicates: in singlicate; n = 1
# FGR = details: concentration: 1 μM, replicates: in singlicate; n = 1
# FLT1 = details: concentration: 1 μM, replicates: in singlicate; n = 1
# FLT3-autoinhibited = details: concentration: 1 μM, replicates: in singlicate; n = 1
# FLT3 = details: concentration: 1 μM, replicates: in singlicate; n = 1
# FLT4 = details: concentration: 1 μM, replicates: in singlicate; n = 1
# FRK = details: concentration: 1 μM, replicates: in singlicate; n = 1
# [1] = concentration: 1 μM, replicates: in singlicate
# 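Further: KINOMEscan kinase panel screen.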
smiles,measurement,setting,value
O=C(Nc1n[nH]c2nc(-c3cccc(O)c3)ccc12)C1CC1 [SB-711805],%Inh,ERK1,0%
same,%Inh,ERK2,0%
same,%Inh,ERK3,0%
same,%Inh,ERK4,0%
same,%Inh,ERK5,47%
same,%Inh,ERK8,42%
same,%Inh,ERN1,0%
same,%Inh,FAK; [1],0%
same,%Inh,FER,36%
same,%Inh,FES,0%
same,%Inh,FGFR1,18%
same,%Inh,FGFR2,0%
same,%Inh,FGFR3,0%
same,%Inh,FGFR4,0%
same,%Inh,FGR,9%
same,%Inh,FLT1,10%
same,%Inh,FLT3-autoinhibited,21%
same,%Inh,FLT3,13%
same,%Inh,FLT4,0%
same,%Inh,FRK,0%
CC(C)c1nc(-c2ccc(F)c(NS(=O)(=O)c3c(F)cccc3F)c2)c(-c2ccnc(Nc3ccc(N4CCOCC4)nc3)n2)s1 [GSK1804250],%Inh,ERK1,8%
same,%Inh,ERK2,0%
same,%Inh,ERK3,1%
same,%Inh,ERK4,0%
same,%Inh,ERK5,10%
same,%Inh,ERK8,38%
same,%Inh,ERN1,49%
same,%Inh,FAK; [1],0%
same,%Inh,FER,41%
same,%Inh,FES,15%
same,%Inh,FGFR1,24%
same,%Inh,FGFR2,11%
same,%Inh,FGFR3,8%
same,%Inh,FGFR4,0%
same,%Inh,FGR,97.7%
same,%Inh,FLT1,88%
same,%Inh,FLT3-autoinhibited,0%
same,%Inh,FLT3,12%
same,%Inh,FLT4,97.3%
same,%Inh,FRK,89%
CS(=O)(=O)c1cccc(CNc2nc(Nc3ccc4c(c3)CCC(=O)N4)ncc2C(F)(F)F)c1,%Inh,ERK1,0%
same,%Inh,ERK2,17%
same,%Inh,ERK3,0%
same,%Inh,ERK4,0%
same,%Inh,ERK5,15%
same,%Inh,ERK8,90%
same,%Inh,ERN1,0%
same,%Inh,FAK; 1 µM,100%
same,%Inh,FER,0%
same,%Inh,FES,12%
same,%Inh,FGFR1,63%
same,%Inh,FGFR2,65%
same,%Inh,FGFR3,36%
same,%Inh,FGFR4,32%
same,%Inh,FGR,0%
same,%Inh,FLT1,77%
same,%Inh,FLT3-autoinhibited,54%
same,%Inh,FLT3,99%
same,%Inh,FLT4,89%
same,%Inh,FRK,0%
CN(c1ccc2c(c1)nc(NCc1ccccc1)n2C)c1ccnc(Nc2ccc(CS(C)(=O)=O)cc2)n1.Cl [GW811603],%Inh,ERK1,0%
same,%Inh,ERK2,3%
same,%Inh,ERK3,0%
same,%Inh,ERK4,0%
same,%Inh,ERK5,1%
same,%Inh,ERK8,6%
same,%Inh,ERN1,1%
same,%Inh,FAK; [1],23%
same,%Inh,FER,4%
same,%Inh,FES,0%
same,%Inh,FGFR1,100%
same,%Inh,FGFR2,27%
same,%Inh,FGFR3,0%
same,%Inh,FGFR4,0%
same,%Inh,FGR,33%
same,%Inh,FLT1,96.9%
same,%Inh,FLT3-autoinhibited,58%
same,%Inh,FLT3,98.8%
same,%Inh,FLT4,99.9%
same,%Inh,FRK,86%
Cc1cc(-c2c(-c3ccc(F)cc3)ncn2CCCN2CCOCC2)nc(N)n1 [SB-222517],%Inh,ERK1,4%
same,%Inh,ERK2,21%
same,%Inh,ERK3,0%
same,%Inh,ERK4,0%
same,%Inh,ERK5,0%
same,%Inh,ERK8,6%
same,%Inh,ERN1,0%
same,%Inh,FAK; [1],0%
same,%Inh,FER,16%
same,%Inh,FES,35%
same,%Inh,FGFR1,20%
same,%Inh,FGFR2,0%
same,%Inh,FGFR3,0%
same,%Inh,FGFR4,0%
same,%Inh,FGR,9%
same,%Inh,FLT1,0%
same,%Inh,FLT3-autoinhibited,0%
same,%Inh,FLT3,27%
same,%Inh,FLT4,0%
same,%Inh,FRK,0%
Nc1ncc(-c2cn[nH]c2)c2scc(-c3ccc4c(c3)CCN4C(=O)Cc3ccccc3)c12 [GSK2593067],%Inh,ERK1,3%
same,%Inh,ERK2,3%
same,%Inh,ERK3,0%
same,%Inh,ERK4,0%
same,%Inh,ERK5,0%
same,%Inh,ERK8,10%
same,%Inh,ERN1,0%
same,%Inh,FAK; [1],0%
same,%Inh,FER,29%
same,%Inh,FES,0%
same,%Inh,FGFR1,37%
same,%Inh,FGFR2,31%
same,%Inh,FGFR3,19%
same,%Inh,FGFR4,0%
same,%Inh,FGR,80%
same,%Inh,FLT1,83%
same,%Inh,FLT3-autoinhibited,13%
same,%Inh,FLT3,98.4%
same,%Inh,FLT4,43%
same,%Inh,FRK,38%
CN(c1ccc(NC(=O)Nc2cccc(Cl)c2)cc1)c1ccnc(N)n1.Cl [GW830707],%Inh,ERK1,0%
same,%Inh,ERK2,12%
same,%Inh,ERK3,0%
same,%Inh,ERK4,0%
same,%Inh,ERK5,0%
same,%Inh,ERK8,6%
same,%Inh,ERN1,32%
same,%Inh,FAK; [1],15%
same,%Inh,FER,9%
same,%Inh,FES,19%
same,%Inh,FGFR1,9%
same,%Inh,FGFR2,0%
same,%Inh,FGFR3,0%
same,%Inh,FGFR4,7%
same,%Inh,FGR,4%
same,%Inh,FLT1,97.1%
same,%Inh,FLT3-autoinhibited,56%
same,%Inh,FLT3,97.6%
same,%Inh,FLT4,60%
same,%Inh,FRK,49%
CN(c1ccc(F)c(NC(=O)c2cccc(OC(C)(C)C#N)c2Cl)c1)c1ccc2nc(NC(=O)C3CC3)sc2n1,%Inh,ERK1,1%
same,%Inh,ERK2,1%
same,%Inh,ERK3,0%
same,%Inh,ERK4,0%
same,%Inh,ERK5,4%
same,%Inh,ERK8,0%
same,%Inh,ERN1,0%
same,%Inh,FAK; [1],1%
same,%Inh,FER,0%
same,%Inh,FES,0%
same,%Inh,FGFR1,48%
same,%Inh,FGFR2,72%
same,%Inh,FGFR3,8%
same,%Inh,FGFR4,26%
same,%Inh,FGR,84%
same,%Inh,FLT1,95.8%
same,%Inh,FLT3-autoinhibited,0%
same,%Inh,FLT3,96.7%
same,%Inh,FLT4,99.8%
same,%Inh,FRK,71%
CC(C)(C)c1ccc(C(=O)Nc2cn3cc(-n4ccnc4)ccc3n2)cc1,%Inh,ERK1,0%
same,%Inh,ERK2,13%
same,%Inh,ERK3,10%
same,%Inh,ERK4,5%
same,%Inh,ERK5,19%
same,%Inh,ERK8,0%
same,%Inh,ERN1,25%
same,%Inh,FAK; [1],7%
same,%Inh,FER,0%
same,%Inh,FES,0%
same,%Inh,FGFR1,0%
same,%Inh,FGFR2,22%
same,%Inh,FGFR3,11%
same,%Inh,FGFR4,7%
same,%Inh,FGR,0%
same,%Inh,FLT1,0%
same,%Inh,FLT3-autoinhibited,21%
same,%Inh,FLT3,71%
same,%Inh,FLT4,0%
same,%Inh,FRK,10%
CNc1nccc(-c2ccc3c(N)n[nH]c3c2)n1 [GSK2206003],%Inh,ERK1,3%
same,%Inh,ERK2,0%
same,%Inh,ERK3,0%
same,%Inh,ERK4,32%
same,%Inh,ERK5,9%
same,%Inh,ERK8,28%
same,%Inh,ERN1,4%
same,%Inh,FAK; [1],0%
same,%Inh,FER,25%
same,%Inh,FES,1%
same,%Inh,FGFR1,41%
same,%Inh,FGFR2,5%
same,%Inh,FGFR3,11%
same,%Inh,FGFR4,2%
same,%Inh,FGR,29%
same,%Inh,FLT1,49%
same,%Inh,FLT3-autoinhibited,14%
same,%Inh,FLT3,50%
same,%Inh,FLT4,5%
same,%Inh,FRK,6%

# From PMC5540273 (PLoS ONE, 2017)
